Results filed as inconclusive are left out. Activity calls are given as the source filed them. Unless noted, the call rests on the fitted dose curve; in most records, active means well fitted curve in the direction sought with a large enough effect; inconclusive means small, poorly fitted or top-dose-only effect, or another doubt; inactive means no such curve, though single readings can be large; an effect the other way counts as inactive or inconclusive.
What was measured:
[1] = Cell Viability - BJ (AID 421; calls by dose curve;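 further: potency means the concentration at half of the fitted maximal effect; cells exposed to compound for 40 hours at 37 °C before readout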); details: BJ fibroblast viability, qHTS
Summary of the method: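 Cytotoxicity in human BJ foreskin fibroblasts is scored as loss of cellular ATP after a 40-hour exposure, measured by luciferase luminescence. Controls are DMSO and 100 uM tamoxifen.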

[2] = Cell Viability - Jurkat (AID 426;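 active means dose-dependent loss of cell ATP signal giving a full or clear fitted curve, ranked by lower potency value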; further: potency means the concentration at half of the fitted maximal effect); details: qHTS
Summary of the method: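 Luminescent ATP read-out (CellTiter-Glo, 20 min at room temperature) after 40 hr compound exposure at 37 °C of Jurkat E6-1 cells, 5000/well. Decreased ATP taken as cytotoxicity; AC50 from standard Hill equation.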

[3] = Cell Viability - Hek293 (AID 427;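 active means compounds whose dose-response curve shows a full or clear partial loss of cell viability, called from curve shape rather than a numeric limit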;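 further: potency means the concentration at half of the fitted maximal effect; cells exposed to compound for 40 hours at 37 °C before reading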); details: qHTS
Summary of the method: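 qHTS, human embryonic kidney (adenovirus-transformed) cells; 40 hr cpd, 37 °C; CellTiter-Glo ATP luminescence. Norm: DMSO = 0, 100 uM tamoxifen = 100% inhibition. Hill-fit AC50.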

[4] = Cell Viability - HepG2 (AID 433; calls by dose curve;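 further: potency means the concentration at half of the fitted maximal effect; potency for ATP loss meaning cytotoxicity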); details: qHTS
Summary of the method: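 HepG2 cells, 1500 per well, treated 40 hr at 37 °C in complete medium; viability from intracellular ATP by CellTiter-Glo luminescence. Normalized to DMSO and 100 uM tamoxifen; AC50 from Hill fit of qHTS concentration-response.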

[5] = Cell Viability - SK-N-SH (AID 435; calls by dose curve; further: potency means the concentration at half of the fitted maximal effect); details: SK-N-SH neuroblastoma cell viability qHTS
Summary of the method: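 SK-N-SH neuroblastoma cells (1500/well) treated 40 h at 37 °C in complete medium; viability read as cellular ATP by CellTiter-Glo luminescence. Normalized to DMSO and 100 uM tamoxifen; AC50 from Hill fits of qHTS concentration-response.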

[6] = Cell Viability - N2a (AID 540); details: N2a mouse neuroblastoma cell viability; activity change, negative = cytotoxicity: at 92.2 µM (top of the series);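 further: plate controls were DMSO alone for no effect and tamoxifen control for full effect; nearly all actives have a fitted effect of over 45% in size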
Summary of the method: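 N2a mouse neuroblastoma, 1500 cells/well, 5 hr settle; compound 40 hr, 37 °C; CellTiter-Glo 20 min RT; luminescence; Hill-fit AC50.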

[7] = Cell Viability - HUV-EC-C (AID 542); details: HUV-EC-C endothelial cell viability, qHTS; series mostly up to 92.2 µM; further: on the % scale 0 is the no-effect control and ±100 the full control effect; nearly all actives have a fitted effect of over 35% in size
Summary of the method: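 Luminescent ATP read-out (CellTiter-Glo, 20 min room temperature) after 40 hr compound treatment of HUV-EC-C cells at 37 °C. Concentration-response data fitted with the standard Hill equation to give AC50; tamoxifen and doxorubicin served as positive controls.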

[8] = Cell Viability - SH-SY5Y (AID 544); details: SH-SY5Y neuroblastoma cell viability; viability change, negative = cytotoxic: at 92.2 µM (top of the series); further: nearly all actives have a fitted effect of over 55% in size
Summary of the method: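 SH-SY5Y, 1500 cells/well, 5 hr pre-incubation 37 °C; cpd 40 hr 37 °C; CellTiter-Glo 20 min RT; luminescence (ATP) read. qHTS concentration-response, Hill fit → AC50. Tamoxifen, doxorubicin as positive controls.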

[9] = Cell Viability - Renal Proximal Tubule (AID 545); details: renal proximal tubule cells viability, primary cells of rat origin; series mostly up to 91.7 µM; further: nearly all actives have a fitted effect of over 40% in size
Summary of the method: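 Rat renal proximal tubule primary cells, 1000/well, exposed to compounds for 40 hr at 37 °C in complete medium; cellular ATP read by CellTiter-Glo luminescence. AC50 from concentration-response fitted with standard Hill equation.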

[10] = Cell Viability - Mesenchymal (AID 546); details: mesenchymal cells viability, qHTS; series mostly up to 91.7 µM;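 further: cells exposed to compound for 40 hours before reading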
Summary of the method: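 CellTiter-Glo luminescence (intracellular ATP, 20 min room temperature) after 40 hr compound exposure at 37 °C of 1000 glomerulus-derived human kidney mesenchymal cells/well; AC50 values obtained by fitting qHTS concentration-response data to the Hill equation.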

[11] = Cellular Toxicity (caspase-3) HepG2 (AID 654); details: HepG2 caspase-3 activation, luminescence; series mostly up to 92.2 µM;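 further: cells exposed to compound for 16 hours before reading; 0% = DMSO alone and 100% = caspase signal from 100 µM tamoxifen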
Summary of the method: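 Luminescent Caspase-Glo 3/7 readout after 16 hr compound exposure of human hepatocellular carcinoma HepG2 cells at 37 °C; qHTS concentration-response, normalized DMSO = 0%, 100 uM tamoxifen = 100%; AC50 by standard Hill equation.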

[12] = Cellular Toxicity (caspase-3) Jurkat (AID 655); details: Jurkat caspase-3 activation, luminescence; caspase-3 activation: at 92.2 µM (top of the series), DMSO = 0%, tamoxifen = 100%;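 further: cells exposed to compound for 16 h at 37 °C before reading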
Summary of the method: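 Jurkat cells (5000/well) in complete medium exposed 16 h at 37 C; caspase-3/7 activity read by Caspase-Glo luminescence after 20 min at room temperature. Normalized to DMSO and 100 uM tamoxifen; AC50 from Hill fits.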

[13] = Cellular Toxicity (caspase-3) HUV-EC-C (AID 656); details: HUV-EC-C cells, caspase-3 activation (apoptosis), vehicle = 0, 100 µM tamoxifen = 100%; series mostly up to 92.2 µM
Summary of the method: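 HUV-EC-C cells (1000/well) in complete medium, compound-treated 16 h at 37 °C; caspase-3/7 activity read by Caspase-Glo 3/7 luminescence. Normalized to DMSO (basal) and 100 uM tamoxifen (100%); AC50 from Hill-equation concentration-response fits.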

[14] = Cellular Toxicity (caspase-3) SHSY5Y (AID 657); details: SH-SY5Y caspase-3 activation, DMSO zero, 10 µM staurosporine = 100%; series mostly up to 91.7 µM
Summary of the method: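 SH-SY5Y human neuroblastoma cells, 1500/well, exposed to compound for 16 hours at 37 °C in complete medium. Caspase-3/7 activity read by Caspase-Glo luminescence after 1 hr at room temperature, normalized to DMSO and 10 uM staurosporine; AC50 from Hill fit.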

[15] = Cellular Toxicity (caspase-3) BJ (AID 658); details: BJ fibroblasts, luminescence, normalized: DMSO 0%, staurosporine 100%; series mostly up to 91.7 µM
Summary of the method: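 Caspase-Glo 3/7 luminescence, read 1 hr after reagent at room temperature, in normal BJ fibroblasts exposed 16 hours at 37 °C. AC50 values from Hill-equation concentration-response, scaled between DMSO basal and 10 uM staurosporine as 100%.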

[16] = Cellular Toxicity (caspase-3) MRC-5 (AID 659); details: MRC-5 cells, luminescence, normalized: DMSO 0%, 10 µM staurosporine 100%; series mostly up to 91.7 µM
Summary of the method: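 Luminescent Caspase-Glo 3/7 read-out (1 h, room temperature) after a 16 h, 37 °C compound exposure of MRC-5 lung fibroblasts at 1500 cells/well. Concentration-response AC50 from Hill equation; 0% DMSO, 100% 10 uM staurosporine.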

[17] = target: Mitogen-activated protein kinase 10 (Mus musculus) (UniProt Q61831); assay: JNK3 AlphaScreen Assay (AID 530; active means well fitted curve in either direction with a large enough effect, not every such curve was filed as active;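 further: kinase came from lysate of stimulated human HepG2 cells; signal reports phosphorylation of biotinylated GST-cJun 1-79 at Ser73 with 10 µM ATP; on the % scale 0 is the no-effect control and ±100 the full control effect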); details: JNK3 lysate, c-Jun phosphorylation; series mostly up to 57.1 µM
Summary of the method: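 Kinase buffer: 20 mM Tris-HCl pH 7.6, 10 mM MgCl2, 1 mM DTT, 0.1 mM Na3VO4, 0.01% Tween-20; ATP 10 uM. Substrate biotin-GST-cJun(1-79), enzyme from activated HepG2 lysates. Detection by Ser73 phospho-antibody AlphaScreen.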

[18] = Cell Viability - NIH 3T3 (AID 541); details: NIH 3T3 cell viability, qHTS; activity change, negative = cytotoxicity: at 92.2 µM (top of the series);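 further: plate controls were DMSO alone for no effect and tamoxifen positive control for full effect; nearly all actives have a fitted effect of over 25% in size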
Summary of the method: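 qHTS format; 40 hr compound exposure, 37 °C; CellTiter-Glo luminescence (cellular ATP) read-out after 20 min at RT. Decrease in ATP = cytotoxicity; AC50 from standard Hill fit.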

[19] = Cell Viability - H-4-II-E (AID 543); details: H-4-II-E rat hepatoma viability; series mostly up to 92.2 µM; further: on the % scale 0 is the no-effect control and ±100 the full control effect; nearly all actives have a fitted effect of over 35% in size
Summary of the method: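 qHTS, rat hepatoma H-4-II-E, 1500 cells/well; 40 hr compound exposure, 37 °C; CellTiter-Glo ATP luminescence after 20 min RT; AC50 by standard Hill fit.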

Nc1ccccc1S(=O)(=O)O
inactive: Potency [1] > 92 µM | Potency [2] > 92 µM | Potency [3] > 92 µM | Potency [4] > 92 µM | Potency [5] > 92 µM | activity change, negative = cytotoxicity [6] 4.97% | Potency [7] | Potency [8] | Potency [9] | Potency [10] | Potency [11] | caspase-3 activation [12] 1.01% | outcome [13] | outcome [14] | outcome [15] | outcome [16]

Cc1ccccc1Br
inactive: Potency [1] > 92 µM | Potency [2] > 92 µM | Potency [3] > 92 µM | Potency [4] > 92 µM | Potency [5] > 92 µM | outcome [17] | activity change, negative = cytotoxicity [6] -5.14% | Potency [18] | Potency [7] | Potency [8] | Potency [10] | Potency [11] | caspase-3 activation [12] -0.129% | outcome [13] | outcome [14] | outcome [15] | outcome [16]

O=C(O)c1c(Cl)cccc1Cl
inactive: Potency [1] > 92 µM | Potency [2] > 92 µM | Potency [3] > 92 µM | Potency [4] > 92 µM | Potency [5] > 92 µM | outcome [17] | activity change, negative = cytotoxicity [6] -6.78% | Potency [18] | Potency [7] | Potency [19] | Potency [8] | Potency [9] | Potency [11] | caspase-3 activation [12] 0.737% | outcome [13] | outcome [14] | outcome [15] | outcome [16]

O=C(Cl)c1c(Cl)cccc1Cl
inactive: Potency [1] > 92 µM | Potency [2] > 92 µM | Potency [3] > 92 µM | Potency [4] > 92 µM | Potency [5] > 92 µM | outcome [17] | activity change, negative = cytotoxicity [6] 1.05% | Potency [18] | Potency [7] | Potency [19] | Potency [8] | Potency [9] | Potency [10] | Potency [11] | caspase-3 activation [12] 2.4% | outcome [13] | outcome [14] | outcome [16]

C1CCCC1
inactive: Potency [1] > 92 µM | Potency [2] > 92 µM | Potency [3] > 92 µM | Potency [4] > 92 µM | Potency [5] > 92 µM | outcome [17] | activity change, negative = cytotoxicity [6] 7.78% | Potency [18] | Potency [7] | Potency [19] | Potency [8] | Potency [10] | Potency [11] | caspase-3 activation [12] -0.234% | outcome [13] | outcome [14] | outcome [15] | outcome [16]

Cc1ccccc1C#N
inactive: Potency [1] > 92 µM | Potency [2] > 92 µM | Potency [3] > 92 µM | Potency [4] > 92 µM | Potency [5] > 92 µM | outcome [17] | activity change, negative = cytotoxicity [6] -9.75% | Potency [18] | Potency [7] | Potency [19] | Potency [8] | Potency [9] | Potency [11] | caspase-3 activation [12] 0.133% | outcome [13] | outcome [14] | outcome [15]

CCCC(Cl)CCCC(Cl)CCC(Cl)CCC(Cl)CCC(Cl)CCCC(Cl)CCC (stereo unspecified)
inactive: Potency [1] > 92 µM | Potency [2] > 92 µM | Potency [3] > 92 µM | Potency [4] > 92 µM | Potency [5] > 92 µM | outcome [17] | activity change, negative = cytotoxicity [6] -0.927% | Potency [18] | Potency [7] | Potency [19] | Potency [8] | Potency [10] | Potency [11] | caspase-3 activation [12] -0.794% | outcome [13] | outcome [15] | outcome [16]

c1ccc2c(c1)ccc1ncccc12
inactive: Potency [1] > 92 µM | Potency [2] > 92 µM | Potency [3] > 92 µM | Potency [4] > 92 µM | Potency [5] > 92 µM | outcome [17] | activity change, negative = cytotoxicity [6] -0.126% | Potency [18] | Potency [7] | Potency [19] | Potency [8] | Potency [9] | Potency [10] | Potency [11] | caspase-3 activation [12] 3.47% | outcome [13] | outcome [14] | outcome [15] | outcome [16]

COc1ccc(N)c(OC)c1
inactive: Potency [1] > 92 µM | Potency [2] > 92 µM | Potency [3] > 92 µM | Potency [4] > 92 µM | Potency [5] > 92 µM | outcome [17] | activity change, negative = cytotoxicity [6] -1.93% | Potency [18] | Potency [7] | Potency [19] | Potency [8] | Potency [10] | Potency [11] | caspase-3 activation [12] 0.6% | outcome [13] | outcome [14] | outcome [15] | outcome [16]

CC(=O)CC(C)C
inactive: Potency [1] > 92 µM | Potency [2] > 92 µM | Potency [3] > 92 µM | Potency [4] > 92 µM | Potency [5] > 92 µM | outcome [17] | activity change, negative = cytotoxicity [6] -14.8% | Potency [18] | Potency [7] | Potency [19] | Potency [8] | Potency [9] | Potency [10] | Potency [11] | caspase-3 activation [12] -2.68% | outcome [14] | outcome [15]

Cc1ccc(C)c(O)c1
inactive: Potency [1] > 92 µM | Potency [2] > 92 µM | Potency [3] > 92 µM | Potency [4] > 92 µM | Potency [5] > 92 µM | outcome [17] | activity change, negative = cytotoxicity [6] 3.3% | Potency [18] | Potency [7] | Potency [19] | Potency [8] | Potency [9] | Potency [10] | Potency [11] | caspase-3 activation [12] 0.228% | outcome [13] | outcome [14] | outcome [15] | outcome [16]

Cc1ccc(Cl)cc1N
inactive: Potency [1] > 92 µM | Potency [2] > 92 µM | Potency [3] > 92 µM | Potency [4] > 92 µM | Potency [5] 47.5 µM | outcome [17] | activity change, negative = cytotoxicity [6] -10.6% | Potency [18] | Potency [7] | Potency [19] | Potency [9] | Potency [10] | Potency [11] | caspase-3 activation [12] 4% | outcome [13] | outcome [14] | outcome [16]
